Entries with a potency or affinity are not part of this list. Active and inactive are the calls of the source.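 The calls were made as follows: active = every repeat run showing a signal drop whose fitted half-maximal concentration is at most twice the top tested concentration; inconclusive = repeat runs disagree, or flat partial drop, or poor fit; inactive = the rest.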

The assay is described as follows: general mammalian cell viability loss – activator set, cherry-pick, cytotoxicity control for miR-122 modulator project, dose response (AID 720690). The settings on record: HEK293T viability, CellTiter-Glo luminescence, 48 h; series mostly up to 26 µM.
In the case of `CCOC(=O)c1nc(C)n(-c2ccc(Cl)cc2Cl)n1`, the result was inactive. `CCCNC(=O)Nc1ccc2c(c1)C(=O)N(C)[C@H]1CC[C@@H](CC(=O)NCC3CCCCC3)O[C@@H]1CO2`: the molecule was called inactive. In the case of `CCN(C[C@@H]1[C@@H](c2ccc(C3=CCCCC3)cc2)[C@@H](CO)N1CC1CC1)C(C)=O` it was “inactive”; in that of `CC#CCCCC(=O)Nc1ccccc1C(=O)O`, “inactive”; in that of `COCC(=O)Nc1ccc2c(c1)C(=O)N(C)[C@H]1CC[C@@H](CC(=O)NCCCN(C)C)O[C@@H]1CO2`, “inactive”. Then `CO[C@@H]1CN(C)C(=O)c2ccc(NS(C)(=O)=O)cc2OC[C@H](C)N(C(=O)CN(C)C)C[C@@H]1C`, with “inactive”; and `Cc1oc(-c2ccc(Cl)cc2)nc1CN1CCCC(C(=O)NCc2ccco2)C1` (stereo not drawn), with “inactive”; and `CCC(=O)N(C)C[C@H]1Oc2cc(C#Cc3ccccc3)ccc2S(=O)(=O)N([C@@H](C)CO)C[C@H]1C`, with “inactive”. As for `CN1C(=O)c2cc(NC(=O)c3cccc(F)c3)ccc2OC[C@@H]2O[C@H](CC(=O)NC3CCC3)CC[C@@H]21`, the result was inactive. In the case of `C[C@@H]1CN([C@@H](C)CO)S(=O)(=O)c2ccc(C3=CCCC3)cc2O[C@@H]1CN(C)C(=O)c1ccc(F)cc1` it was “inactive”; in that of `Cc1ccc(S(=O)(=O)Nc2ccc3c(c2)C(=O)N(C)[C@@H]2CC[C@@H](CC(=O)NCCc4ccncc4)O[C@@H]2CO3)cc1`, “inactive”. In the case of `C[C@@H]1CN([C@H](C)CO)S(=O)(=O)c2ccc(C#CC3(O)CCCC3)cc2O[C@@H]1CN(C)C(=O)c1cccnc1` it was “inactive”. Then `COCC(=O)N(C)C[C@H]1Oc2cc(-c3ccc(C#N)cc3)ccc2S(=O)(=O)N([C@@H](C)CO)C[C@H]1C`, with “inactive”.

Values taken from PubChem BioAssay AID720690 (Broad Institute, 2013).
